According to PubChem BioAssay (Tox21):
Inconclusive results are not listed. Where a call stands in place of a potency, no number is given. Active and inactive are the calls of the source. The call rests on the fitted dose curve; in most records, active means well fitted cell-killing curve with a large enough effect in the repeat runs; inconclusive means weak or mixed curves, or effect the other way; inactive means flat fitted curve, though single readings scatter.

Legend:
[1] = cAMP Responsive Elements (CRE) small molecule antagonists, cell-based qHTS assay: qHTS cell viability counter screen (AID 2060913); further: nearly all actives have a fitted effect of over 40% in size
Outline: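 CRE-bla HEK293T cells (2,000/well, 18 h) given compound plus NKH477 0.25 uM final for 3 h at 37C; viability counter-screen by CellTiter-Glo luminescence in same wells after 30 min.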

[2] = cAMP Responsive Elements (CRE) small molecule agonists, cell-based qHTS assay: qHTS cell viability counter screen (AID 2060914); further: nearly all actives have a fitted effect of over 50% in size
Outline: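 Cytotoxicity was measured as ATP luminescence (CellTiter-Glo, 30 min at room temperature) in the same wells as the CRE-bla FRET read-out. HEK293T CRE-bla cells had 3 h compound exposure at 37C/5% CO2.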

Row | Structure (SMILES) | Potency [1] | Potency [2]
1 | O=[N+]([O-])c1c(Cl)cc(Cl)cc1Cl | inactive | inactive
2 | O=C(O)c1ccc(OCCN2CCCCC2)cc1 | inactive | inactive
3 | CCOC(=O)C(C)(C)Oc1ccc(Cl)cc1 | inactive | inactive
4 | N[C@H]1C(O)O[C@H](CO)[C@H](O)[C@@H]1O (stereo partly drawn) | inactive | inactive
5 | C=C(C)C(=O)OCCOC(=O)C(=C)C | inactive | inactive
6 | Cc1cc(Br)ccc1NC(=O)CCl | inactive | inactive
7 | CN(C)c1ccncc1 | inactive | inactive
8 | C=CC(=O)NC(C)C | inactive | inactive
9 | CCc1ccc(C(c2ccc(CC)cc2)C(Cl)Cl)cc1 | inactive | inactive
10 | COc1cc(Cl)c(OC)cc1N | inactive | inactive
11 | COc1ncnc(NS(=O)(=O)c2ccc(N)cc2)c1OC | inactive | inactive
12 | CCO[Si](CCCNC(N)=O)(OCC)OCC | inactive | inactive
13 | CCCCCC/C=C/C(=O)OC | inactive | inactive
14 | COc1ccc2c(c1)c(CC(=O)O)c(C)n2C(=O)c1ccc(Cl)cc1 | inactive | inactive
15 | COc1ccc(S(=O)(=O)Nc2nnc(CC(C)C)s2)cc1 | inactive | inactive
16 | CC(C)(C)c1cccc(O)c1 | inactive | inactive
17 | COc1cc(NC(C)CCCN)c2ncccc2c1 (stereo not drawn) | inactive | inactive
18 | Nc1nnc(-c2cccc(Cl)c2Cl)c(N)n1 | inactive | inactive
19 | CCCCCCCCCCC(CO)CCCCCCCC (stereo not drawn) | inactive | inactive
20 | Nc1nc(-c2ccc([N+](=O)[O-])cc2)cs1 | inactive | inactive
21 | COc1ccc2cc1Oc1ccc(cc1)C[C@H]1c3c(cc4c(c3Oc3cc5c(cc3OC)CCN(C)[C@@H]5C2)OCO4)CCN1C | inactive | inactive
22 | CC(=O)SC[C@@H](C)C(=O)N1CCC[C@H]1C(=O)N[C@@H](Cc1ccccc1)C(=O)O | inactive | inactive
23 | Nc1ccc2c3c(cccc13)-c1ccccc1-2 | inactive | inactive
24 | Nc1cccc(S(=O)(=O)O)c1 | inactive | inactive
25 | CCOC(=O)OCC | inactive | inactive
26 | CC(CCO)CC(C)(C)C (stereo not drawn) | inactive | inactive
27 | COc1cc2nc(Cl)nc(N)c2cc1OC | inactive | inactive

Row | Structure (SMILES) | Potency [1] | Potency [2]
28 | Cc1c(C(=O)O)c(O)cc2c1C(=O)c1c(O)c([C@@H]3O[C@H](CO)[C@@H](O)[C@H](O)[C@H]3O)c(O)c(O)c1C2=O | inactive | inactive
29 | CCC(C)c1cc([N+](=O)[O-])cc([N+](=O)[O-])c1OC(=O)OC(C)C (stereo not drawn) | inactive | inactive
30 | CCc1cccc(CC)c1 | inactive | inactive
31 | CC(C)COC(=O)c1ccccc1 | inactive | inactive
32 | c1ccccc1 | inactive | inactive
33 | CC(O)CN(CCN(CC(C)O)CC(C)O)CC(C)O (stereo not drawn) | inactive | inactive
34 | COc1ccc(/C=C/c2cc(OC)cc(=O)o2)cc1 | inactive | inactive
35 | CCN(CC)c1ccc(N=Nc2ccccc2)cc1 | inactive | inactive
36 | C1COCCN1 | inactive | inactive
37 | C=C1C(=C/C=C2\CCC[C@]3(C)[C@@H]([C@H](C)/C=C/[C@@H](O)C4CC4)CC[C@@H]23)C[C@@H](O)C[C@@H]1O | inactive | inactive
38 | CC(C)CCOCCC(C)C | inactive | inactive
39 | CCCc1nn(C)c2c(=O)[nH]c(-c3cc(S(=O)(=O)N4CCN(C)CC4)ccc3OCC)nc12 | inactive | inactive
40 | CCN(CC)c1ccc(C=O)cc1 | inactive | inactive
41 | CN1CCCC(CC2c3ccccc3Sc3ccccc32)C1 (stereo not drawn) | inactive | inactive
42 | CC(Cl)COP(=O)(OCC(C)Cl)OCC(C)Cl (stereo not drawn) | inactive | inactive
43 | O=C(O)c1snc(Cl)c1Cl | inactive | inactive
44 | CCc1cc(C(N)=S)ccn1 | inactive | inactive
45 | Cc1ccc(S(=O)(=O)O)cc1C | inactive | inactive
46 | Cc1ccc(C(C)C)cc1O | inactive | inactive
47 | O=C(O)/C=C\C(=O)O | inactive | inactive
48 | O=S(=O)(O)CC(O)CCl (stereo not drawn) | inactive | inactive
49 | CCn1ccnc1CC1COc2ccccc2O1 (stereo not drawn) | inactive | inactive
50 | CCOC(=O)c1ccc(C#Cc2ccc3c(c2)C(C)(C)CCS3)nc1 | inactive | inactive
51 | OCCN(CCO)c1ccccc1 | inactive | inactive
52 | CCCCCOC(=O)CCC | inactive | inactive
53 | COCCOC(=O)C1=C(C)NC(C)=C(C(=O)OC(C)C)C1c1cccc([N+](=O)[O-])c1 (stereo not drawn) | inactive | inactive
54 | CC(=O)C1C(=O)C=C(C)OC1=O (stereo not drawn) | inactive | inactive
